# About 83,000 compounds went through this panel and 20% of them were active in at least one assay; those are over-represented in the sample as a whole.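 Values shown are percent growth following 48 h exposure of cells in 96-well plates to a single concentration of compound; below 10 was considered active.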 Values without a mark were called inactive. Active and inactive are the calls of the source.
# Legend:
# Assay in all cases: NCI-60 one-dose screen, 48 h (100 = growth as untreated, 0 = no growth, -100 = all killed)
# Conditions in all cases: 10 µM unless noted
# [1] = system: NCI/ADR-RES ovarian
# [2] = system: T-47D breast
# [3] = system: BT-549 breast
# [4] = system: MDA-MB-435 melanoma
# [5] = system: SW-620 colon
# [6] = system: MCF7 breast
# [7] = system: HCT-116 colon
# [8] = system: HCC-2998 colon
# [9] = system: KM12 colon
Structure (SMILES),growth [1],growth [2],growth [3],growth [4],growth [5],growth [6],growth [7],growth [8],growth [9]
COc1cc(/C=C\c2cc(OC)c(OC)c(OC)c2)cc(N/C=C\C(=O)c2cc(OC)c(OC)c(OC)c2)c1OC,19.5%,-3% (active),43.9%,-37.3% (active),28.2%,15.1%,17.8%,53.6%,21.8%
COC(=O)[C@@]1(C)CC[C@]2(C)CC[C@]3(C)C4=CC=C5C(=CC(=O)C(O)=C5C)[C@]4(C)CC[C@@]3(C)[C@@H]2C1,-59.8% (active),-57.1% (active),-95.2% (active),-90.8% (active),-83% (active),-69.1% (active),-96.4% (active),-69.5% (active),-63.1% (active)
CCOC(=O)[C@@H](C)C[C@H](Cc1ccccc1)NC(=O)c1nc([C@@H](C[C@H](C(C)C)N(C)C(=O)[C@@H](NC(=O)[C@H]2CCCCN2C)C(C)C)OC(C)=O)sc1CCOCc1ccccc1,1.07% (active),24.7%,-50.9% (active),-58.3% (active),6.51% (active),5.53% (active),-33.7% (active),-59.6% (active),-39.8% (active)
COC1OC(CO)C(O)C(O)[CH]1[Hg][O]C(C)=O (stereo unspecified),92.4%,63.8%,103%,93.7%,89%,53.2%,102%,106%,94.5%
CC1(C)C(C(=O)c2cn(CCCCF)c3ccccc23)C1(C)C,98.1%,78.6%,100%,108%,99.1%,89%,90.4%,116%,102%
O=C1Nc2ccccc2C2c3cccn3-c3ccccc3CN12 (stereo unspecified),20.9%,27.7%,50.7%,-15% (active),24.5%,38.8%,41.7%,71.1%,30.3%
COc1cc(/C=C\c2cc(OC)c(OC)c(OC)c2)cc(NS(=O)(=O)c2cccc(Cl)c2)c1OC,7.73% (active),93.1%,24.1%,-20.2% (active),25.4%,7.6% (active),2.62% (active),13.9%,5.83% (active)
O=C(O)c1ccc([S-])cc1.[Au+].c1ccc(CN2[CH-]N(Cc3ccccc3)C(c3ccccc3)=C2c2ccccc2)cc1,3.13% (active),-66.5% (active),-21.2% (active),-9.04% (active),-50.2% (active),-86.1% (active),-84.7% (active),-72.7% (active),-26.1% (active)
O=C(O)CNC(=O)C(Cl)(Cl)Cl,108%,94.5%,103%,97.8%,94.8%,91.1%,107%,104%,101%

# Reference: PubChem BioAssay (NCI)
